# According to the supplement of paper PMC7411054:
# Where a name gives a salt, the structure may show the parent alone.
# Tests used:
# Details in all cases: treatment time: 24 h
# WPMY1-GM130-SQSTM1 [1] = assay: lowest phenotypically active concentration; higher = less potent
# Outline: (§1)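 Phenotypic activity depended on meeting both a deviation and a reproducibility criterion. The fifteen gene-edited A549, HepG2 and WPMY1 reporter lines were treated at 0.3, 1, 3 or 9 µM for 24 h, four wells each, then imaged live with features normalised to solvent control wells. Deviation required ≥3 of 4 wells past the 95th percentile of control Euclidean distances, and reproducibility a median replicate Pearson correlation above the 95th percentile of non-replicates.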
# A549-ACTB-RAB5A = assay: phenotypically active (imaging signature differs from DMSO and reproducible) at any of 0.3-9 uM (binary (1 = active, 0 = inactive)); higher = active
# Outline: as §1
# A549-CANX-COX4 = assay: as above
# Outline: as §1
# A549-GM130-SQSTM1 [2] = assay: as above
# Outline: as §1
# A549-TP53BP1-CLTA = assay: as above
# Outline: as §1
# A549-TUBA1B-RELA = assay: as above
# Outline: as §1
# HepG2-ACTB-RAB5A [3] = assay: as above
# Outline: as §1
# HepG2-CANX-COX4 = assay: as above
# Outline: as §1
# HepG2-GM130-SQSTM1 [4] = assay: as above
# Outline: as §1
# HepG2-TP53BP1-CLTA = assay: as above
# Outline: as §1
# HepG2-TUBA1B-RELA = assay: as above
# Outline: as §1
# WPMY1-ACTB-RAB5A = assay: as above
# Outline: as §1
# WPMY1-CANX-COX4 = assay: as above
# Outline: as §1
# WPMY1-GM130-SQSTM1 [5] = assay: as above
# Outline: as §1
# WPMY1-TP53BP1-CLTA = assay: as above
# Outline: as §1
# WPMY1-TUBA1B-RELA = assay: as above
# Outline: as §1
# A549-GM130-SQSTM1 [6] = assay: lowest phenotypically active concentration; higher = less potent
# Outline: as §1
# HepG2-ACTB-RAB5A [7] = assay: as above
# Outline: as §1
# HepG2-GM130-SQSTM1 [8] = assay: as above
# Outline: as §1
Compound,lowest phenotypically active concentration (WPMY1-GM130-SQSTM1 [1]) [µM],phenotypically active (A549-ACTB-RAB5A),phenotypically active (A549-CANX-COX4),phenotypically active (A549-GM130-SQSTM1 [2]),phenotypically active (A549-TP53BP1-CLTA),phenotypically active (A549-TUBA1B-RELA),phenotypically active (HepG2-ACTB-RAB5A [3]),phenotypically active (HepG2-CANX-COX4),phenotypically active (HepG2-GM130-SQSTM1 [4]),phenotypically active (HepG2-TP53BP1-CLTA),phenotypically active (HepG2-TUBA1B-RELA),phenotypically active (WPMY1-ACTB-RAB5A),phenotypically active (WPMY1-CANX-COX4),phenotypically active (WPMY1-GM130-SQSTM1 [5]),phenotypically active (WPMY1-TP53BP1-CLTA),phenotypically active (WPMY1-TUBA1B-RELA),lowest phenotypically active concentration (A549-GM130-SQSTM1 [6]) [µM],lowest phenotypically active concentration (HepG2-ACTB-RAB5A [7]) [µM],lowest phenotypically active concentration (HepG2-GM130-SQSTM1 [8]) [µM]
O=C(Nc1ccccc1)N1CCN(c2nc(-c3ccccc3)ns2)CC1,9,0 (inactive),0 (inactive),0 (inactive),0 (inactive),0 (inactive),0 (inactive),1 (active),0 (inactive),1 (active),1 (active),0 (inactive),0 (inactive),1 (active),0 (inactive),0 (inactive),,,
CC1(C)CCC(C)(C)c2cc(C(O)C(=O)Nc3ccc(C(=O)O)cc3F)ccc21 (stereo not given),,0 (inactive),0 (inactive),0 (inactive),0 (inactive),0 (inactive),0 (inactive),1 (active),0 (inactive),0 (inactive),0 (inactive),0 (inactive),0 (inactive),0 (inactive),0 (inactive),0 (inactive),,,
CCCc1cc2c(N3CCN(C4=NCC(C)(C)S4)CC3)ncnc2s1 [MI 2 dihydrochloride],9,0 (inactive),0 (inactive),1 (active),0 (inactive),0 (inactive),1 (active),1 (active),1 (active),1 (active),0 (inactive),1 (active),0 (inactive),1 (active),0 (inactive),0 (inactive),9,9,9
CCCCCCCCCCCCC/C=C/[C@H](O)[C@H](N)CO [D-erythro-Sphingosine (synthetic)],9,0 (inactive),0 (inactive),1 (active),0 (inactive),0 (inactive),0 (inactive),0 (inactive),0 (inactive),0 (inactive),0 (inactive),0 (inactive),0 (inactive),1 (active),0 (inactive),0 (inactive),9,,
Nc1nnc(Sc2ncc([N+](=O)[O-])s2)s1,,0 (inactive),0 (inactive),0 (inactive),0 (inactive),1 (active),0 (inactive),0 (inactive),0 (inactive),0 (inactive),0 (inactive),0 (inactive),0 (inactive),0 (inactive),0 (inactive),0 (inactive),,,
Cc1ccc(-n2sc3ccccc3c2=O)cc1,9,0 (inactive),0 (inactive),0 (inactive),0 (inactive),0 (inactive),0 (inactive),1 (active),1 (active),0 (inactive),0 (inactive),1 (active),0 (inactive),1 (active),0 (inactive),0 (inactive),,,9
C[C@@H]1CN(Cc2ccc(F)cc2)[C@@H](C)CN1C(=O)c1cc2c(C(=O)C(=O)N(C)C)cn(C)c2cc1Cl [SCIO 469 hydrochloride],,0 (inactive),0 (inactive),0 (inactive),0 (inactive),0 (inactive),1 (active),1 (active),0 (inactive),1 (active),1 (active),1 (active),1 (active),0 (inactive),0 (inactive),0 (inactive),,9,
CC(C)NCC(O)COc1ccc(CC(N)=O)cc1 (stereo not given) [atenolol-()],9,0 (inactive),0 (inactive),1 (active),0 (inactive),0 (inactive),0 (inactive),0 (inactive),0 (inactive),0 (inactive),0 (inactive),0 (inactive),0 (inactive),1 (active),1 (active),0 (inactive),9,,
O=C(O)[C@H]1CCCC[C@H]1C(=O)N1CCc2ccccc2[C@H]1CN1C(=O)c2ccccc2C1=O,,0 (inactive),0 (inactive),0 (inactive),0 (inactive),0 (inactive),1 (active),0 (inactive),1 (active),0 (inactive),1 (active),0 (inactive),0 (inactive),0 (inactive),0 (inactive),0 (inactive),,9,9
CCCN[C@H]1CCc2nc(N)sc2C1 [pramipexole],9,0 (inactive),0 (inactive),0 (inactive),0 (inactive),0 (inactive),0 (inactive),0 (inactive),0 (inactive),0 (inactive),0 (inactive),0 (inactive),0 (inactive),1 (active),0 (inactive),0 (inactive),,,
CCCCc1c(O)n(-c2ccccc2)n(-c2ccccc2)c1=O [phenylbutazone],≤ 0.3,0 (inactive),0 (inactive),0 (inactive),0 (inactive),0 (inactive),0 (inactive),0 (inactive),0 (inactive),0 (inactive),0 (inactive),0 (inactive),0 (inactive),1 (active),0 (inactive),0 (inactive),,,
CNC(=C[N+](=O)[O-])NCCSCc1ccc(CN(C)C)o1 [ranitidine],,0 (inactive),0 (inactive),0 (inactive),0 (inactive),0 (inactive),0 (inactive),0 (inactive),1 (active),0 (inactive),0 (inactive),0 (inactive),0 (inactive),0 (inactive),0 (inactive),0 (inactive),,,1
O=[N+]([O-])c1cc(Cl)ccc1S(=O)(=O)c1ccccc1,9,0 (inactive),0 (inactive),0 (inactive),0 (inactive),0 (inactive),0 (inactive),0 (inactive),1 (active),0 (inactive),0 (inactive),0 (inactive),0 (inactive),1 (active),0 (inactive),0 (inactive),,,3
COc1ccc(-c2ccc3cc(C(=O)O)ccc3c2)cc1C12CC3CC(CC(C3)C1)C2 [Adapalene],1,0 (inactive),0 (inactive),0 (inactive),0 (inactive),0 (inactive),0 (inactive),0 (inactive),0 (inactive),0 (inactive),0 (inactive),0 (inactive),0 (inactive),1 (active),0 (inactive),0 (inactive),,,
